Bioassay records as filed in PubChem.
An excerpt weighted towards active compounds, which were near 4% of everything screened.
EWS-Fli inh: blocks EWS/Fli oncoprotein-driven transcription. A673 NR0B1-luciferase reporter, viability-normalised. inhibition, % at 12.6 µM. 350,000 compounds, 0.67% hits;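 active = mean inhibition of at least 50% after viability correction, with every replicate also passing that limit; inconclusive = mean reaches 50% but only one of two replicates passes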;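 also: firefly luciferase signal divided by Alamar Blue viability fluorescence both relative to DMSO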
esBAF inh: SWI/SNF esBAF complex inhibition; mouse ES cells, Bmi1-luciferase knock-in reporter, 24 h; 100% = twice the neutral-well signal; reporter increase, % at 12.5 µM; 350,000 compounds, 2% hits; in the data active = activation above about 40%; inconclusive = no clear call, values can overlap the other calls;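 also: 0% = median of the plate's neutral control wells and 100% = double that signal; a rise in the Bmi1 reporter signal indicates esBAF inhibition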
PAX8 reporter: PAX8 transcriptional activity inhibition. RMG-I TPO-luciferase reporter, SteadyGlo, 24 h. inhibition, % at 12.6 µM. 360,000 compounds, 1.2% hits. AID 652154;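 active = mean replicate inhibition at least 60% with every replicate also reaching 60%; inconclusive = only one of the two criteria is met; inactive = mean below 60% and not all replicates reaching 60%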;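 also: luciferase light reporting Pax8 driven TPO promoter activity; plate controls were median of neutral control wells for no effect and mitoxantrone controls for full effect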
Wnt bcat act: activators of Wnt/beta-catenin signaling | activation, % at 9.35 µM | 300,000 compounds, 1.2% hits | Wnt/beta-catenin reporter cell assay, activator, plate reader; in the data active = activation above about 30%, passing the limit was not always enough; inconclusive = no clear call, values can overlap the other calls;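 also: 0% = neutral control wells and 100% = positive control wells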
MITF TRPM1 inh: MITF TRPM1 promoter inhibition in SK-MEL-5 cells; inhibition, % at 12.5 µM; 330,000 compounds, 0.83% hits; SK-MEL-5 TRPM1 promoter luciferase, 24 h;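 active = mean inhibition across replicates of 60% or more, whatever share of single replicates reaches that level; inconclusive = some that reach 60%, reason not given; inactive = mean inhibition across replicates below 60%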
MITF act: activators of MITF-driven TRPM1 promoter activity in SK-MEL-5 cells; SK-MEL-5 TRPM1-promoter luciferase, 24 h; % of positive control, neutral wells = 0; activation, % at 12.5 µM; 300,000 compounds, 0.75% hits; AID 588334;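 active = mean activation of at least 80% with every replicate also reaching 80%; inconclusive = mean reaches 80% but some replicate falls short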;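 also: 0% = neutral control wells and 100% = parthenolide positive control wells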
* hit, by the source's call; u = inconclusive; x = not tested or not shown; ! = a repeat was not active.

SMILES	EWS-Fli inh	esBAF inh	PAX8 reporter	Wnt bcat act	MITF TRPM1 inh	MITF act
COc1ccc(C(CCNCc2ccc(N(C)C)cc2)c2ccccc2)cc1 (centres undefined)	48	0	4	2	33	-28
O=c1cc(COc2ccc(Cl)c(Cl)c2)nc2sccn12	-112	45*	-35	u	-73	74
COC(=O)CSc1nc2cc3c(cc2cc1C#N)OCO3	x	x	x	x	-87	79
C[C@@H]1CCCCO[C@H](CN(C)CC2CCCCC2)[C@H](C)CN([C@@H](C)CO)C(=O)c2cc(NC(=O)Nc3ccc(F)cc3)ccc2O1	58*	2	8	x	x	x
CC(C)c1ccc(NC(=O)N2CCc3nc(NCc4cccc(Oc5ccccc5)c4)ncc3C2)cc1	8	1	33	-3	x	x
Cc1ccc(S(=O)(=O)N(C)C[C@@H]2OCc3cn(nn3)CCCC(=O)N([C@@H](C)CO)C[C@@H]2C)cc1	3	-7	x	x	x	x
COc1ccc(-c2noc(N3CCCC(C(=O)Nc4ccc(C(C)=O)cc4)C3)n2)cc1 (centres undefined)	-51	48*	-122	6	-45	48
C[C@@H]1CN([C@H](C)CO)S(=O)(=O)c2ccc(C#C[C@@H](C)O)cc2O[C@H]1CN(C)C(=O)c1ccccc1	-4	-4	x	x	x	x
CC(=O)c1ccc(-c2nc3ccccc3n2C)o1	x	55*	x	x	-26	27
Cc1noc(C)c1C(=O)OCC(=O)c1cc(C)n(Cc2ccccc2Cl)c1C	x	28	-142	41*	-52	55
C[C@H]1CN([C@@H](C)CO)C(=O)c2cc(-c3ccccc3)cnc2O[C@@H]1CN(C)C(=O)Cc1ccccc1	-3	-8	x	x	x	x
COc1ccc(-c2cc3cc(F)ccc3cn2)cc1	11	5	-132	43*	-61	67
Cc1cccc(NC(=O)c2sc3nc(N)c(C#N)cc3c2N)c1	x	x	-118	x	-98	106*
O=C(Nc1ccc(NC(=O)C23CC4CC(CC(C4)C2)C3)cn1)c1ccco1	x	49*	x	x	-96	96*
CCCCN(CC)CCCNC(=O)c1cc2c(=O)n(CC)c3ccccc3c2s1	23	8	5	0	69*	-68
CCC(=O)/C=C1/Sc2ccccc2N1CC	x	3	x	-1	12	-11
O=C(Nc1cccc2ccccc12)c1cn(-c2ccccc2)nc1-c1cccs1	-34	x	x	0	-35	33
O=C(CN1CCN(C(=O)c2ccc(-c3nc4ccccc4s3)o2)CC1)Nc1ccc(F)cc1	-43	59*	-47	26	11	-10
CO[C@H]1CN(C)C(=O)c2ccc(NS(=O)(=O)c3ccccc3Cl)cc2OC[C@H](C)NC[C@H]1C	2	3	x	x	x	x
C[C@@H]1CN([C@H](C)CO)C(=O)c2cc(NS(=O)(=O)c3ccc(F)cc3)ccc2O[C@@H](C)CCCCO[C@H]1CN(C)Cc1ccccc1	5	-6	77*	x	x	x
CN1C(=O)c2cc(NS(C)(=O)=O)ccc2OC[C@H]2O[C@@H](CC(=O)NCc3ccc(-c4ccccc4)cc3)CC[C@H]21	2	-8	4	x	x	x
O=C(CCCCN1CCCCC1)c1ccccc1	-2	-2	7	-1	2	-2
O=C(CC1CC1)Nc1ccc2c(c1)[C@@H]1C[C@@H](CC(=O)N3CCc4ccccc4C3)O[C@H](CO)[C@@H]1O2	0	6	x	x	x	x
COc1ccc(C(=O)CNc2ccccc2CO)cc1	-47	x	14	1	-52	52
C[C@H]1CCCCO[C@H](CN(C)C(=O)Nc2ccc(F)cc2)[C@@H](C)CN([C@@H](C)CO)C(=O)c2cc(NS(=O)(=O)c3ccc(Cl)cc3)ccc2O1	17	-5	17	x	x	x
SMILES	EWS-Fli inh	esBAF inh	PAX8 reporter	Wnt bcat act	MITF TRPM1 inh	MITF act
O=C(O)/C=C/c1ccc([N+](=O)[O-])o1	5	x	31	0	6	-6
CCOC(=O)c1csc(-c2ccc3c(c2)CCO3)n1	-27	x	-188	40*	-70	x
Cc1noc(C)c1S(=O)(=O)Nc1ccc2c(c1)C(=O)N([C@@H](C)CO)C[C@@H](C)[C@H](CN(C)Cc1ccc(C(=O)O)cc1)OCCCC[C@H](C)O2	-5	-4	-7	x	x	x
COc1ccccc1C(=O)OCc1cc(=O)n2ccsc2n1	-29	x	-35	5	-30	33
COc1ccc(OC)c(NC(=O)CSc2nnc(C3CCCCC3)n2-c2ccccc2)c1	x	0	31	57*	18	-19
O=[N+]([O-])c1ccccc1-c1ccc(C(=S)N2CCCCC2)o1	-116	u	-64	-2	-23	x
CCCNC(=O)C[C@@H]1C[C@H]2c3cc(NC(=O)C4CCOCC4)ccc3O[C@H]2[C@H](CO)O1	-1	1	6	x	x	x
COCC(=O)Nc1c(C(=O)Nc2ccc3c(c2)OCO3)oc2ccccc12	-60	63*	-232	27	-58	59
C=CCCC(=O)Nc1nc(C)c(-c2csc(Nc3cc(OC)ccc3OC)n2)s1	58*	-60	56	-8	40	-40
Fc1ccc(-c2ccc(C3[C@@H]4CN(Cc5ccccc5)C[C@H]3N4)cc2)cc1 (some centres undefined)	2	x	74*!	x	x	x
O=C(C[C@H]1CC[C@H]2[C@@H](COC[C@@H](O)CN2Cc2ccc(Oc3ccccc3)cc2)O1)Nc1nccs1	28	-1	33	x	x	x
COc1ccc2oc(=N)c(C(=O)Nc3ccccc3)cc2c1	x	28	x	x	-23	25
CCCNC(=O)N1CC2(CCN(Cc3ccccn3)CC2)c2c(n(C)c3cc(OC)ccc23)[C@H]1CO	-5	x	x	x	x	x
O=C(Nc1ccc(N2CCOCC2)cc1)c1cnccn1	57*	-74	58	-4	25	x
Cc1ccc(C(=O)Nc2ncc([N+](=O)[O-])s2)cc1	76*	-82	87*	-2	63*	x
O=[N+]([O-])c1ccc(S(=O)(=O)CC(CN2CCOCC2)N2CCOCC2)cc1 (centres undefined)	-7	-6	12	0	28	-27
COc1ccc(NC(=O)Nc2ccc3c(c2)CC(=O)N([C@H](C)CO)C[C@@H](C)[C@@H](CN(C)Cc2ccc(Cl)c(Cl)c2)O3)cc1	1	-7	48	x	x	x
O=C(C[C@@H]1CC[C@H](NC(=O)CN2CCOCC2)[C@@H](CO)O1)NC1CCCCC1	1	-5	-13	x	x	x
COc1ccc(S(=O)(=O)N2CCCCN3[C@@H](CO)[C@H](c4ccc(C#CC(C)C)cc4)[C@@H]3C2)cc1	27	-8	74*	x	x	x
